Compounds without any hit were thinned out: in the full panel of roughly 83,000, 20% have a hit.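 Note: values are percent growth. 100 is the growth of untreated cells, values between 100 and 0 indicate rising inhibition; between -100 and 0 indicates cell death.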 The source made the active and inactive calls. The calls were made as follows: active = growth percent below 10; inactive = the rest.
Legend:
Assay in all cases: NCI-60 one-dose screen, 48 h (100 = growth as untreated, 0 = no growth, -100 = all killed)
Conditions in all cases: 10 µM unless noted
[1] = test system: NCI-H23 lung
[2] = test system: NCI-H322M lung
[3] = test system: HOP-62 NSCLC
[4] = test system: NCI-H460 lung
[5] = test system: A549/ATCC NSCLC
[6] = test system: 786-0 renal
[7] = test system: COLO 205 colon
[8] = test system: DU-145 prostate
[9] = test system: NCI-H522 lung
[10] = test system: NCI-H226 lung

Measured: growth

O=C(Nc1ccc(Oc2ccc(NC(=O)Nc3ccc([N+](=O)[O-])cc3)cc2)cc1)Nc1ccc([N+](=O)[O-])cc1
inactive: [2] 22.6% | [8] 17.3%
active: [1] -17.8% | [3] -25% | [4] 2.83% | [5] 7.01% | [6] -1.95% | [7] -51.1%

CN(CC(=O)Nc1nc2ccccc2[nH]1)S(=O)(=O)c1ccc(Cl)cc1
inactive: [1] 126% | [2] 98.3% | [3] 69.4% | [4] 45.3% | [9] 80.6% | [5] 111% | [6] 91.9% | [7] 95.6% | [8] 89.9%

CO[C@H]1/C=C/O[C@@]2(C)Oc3c(C)c(O)c4c(O)c(c(/C=N/N5CCN(C)CC5)c(O)c4c3C2=O)NC(=O)/C(C)=C\C=C\C(C)[C@H](O)[C@@H](C)[C@@H](O)[C@@H](C)[C@@H](OC(C)=O)[C@@H]1C (stereo partly drawn)
inactive: [1] 96.3% | [2] 112% | [3] 99.4% | [4] 103% | [5] 97.1% | [6] 96.6% | [7] 103% | [8] 104%

COc1cc(NC(=O)c2cc3ccccc3cc2O)c(OC)cc1Cl
inactive: [7] 41.6% | [8] 25.6%
active: [1] -19.3% | [2] -3.14% | [3] -29.6% | [4] 3.33% | [9] -30.1% | [5] 5.74% | [6] -5.13%

O=C(NCCCO)c1cc(Cl)ccc1O
active: [1] 8.32% | [4] 9.74% | [9] -1.53%
inactive: [2] 83.6% | [3] 36.3% | [5] 38.5% | [6] 49.5% | [7] 25% | [8] 36.1%

Cc1c(C(N)=O)sc2c1c(=O)n(Cc1ccccc1)c1nnc(SCC(=O)Nc3ccc(Cl)cc3)n21
active: [3] -6.06% | [4] -12.3% | [6] -41.2%
inactive: [1] 57.7% | [2] 28.9% | [9] 17.2% | [5] 20.7% | [7] 50.7% | [8] 39.5%

C=C(C)[C@H]1CC/C(C)=C/CC[C@]2(C)O[C@H]2CC/C(COC(C)=O)=C\C1=O
inactive: [1] 103% | [2] 87.3% | [3] 102% | [4] 116% | [9] 109% | [5] 37.7% | [6] 92.1% | [8] 140%

O=C(Nc1ccc(Cl)cc1Cl)Nc1ccc(-c2cccnc2)cc1N1CCC(CO)CC1
inactive: [1] 29% | [2] 61.5% | [3] 42% | [4] 35.1% | [5] 27.2% | [6] 52.3% | [7] 16.1% | [8] 54.2%

N=C(N)/N=C(\CCc1nc2ccccc2[nH]1)c1nc2ccccc2[nH]1
inactive: [1] 91.6% | [3] 97% | [4] 114% | [9] 96% | [5] 102% | [6] 107% | [7] 103% | [8] 111%

Cn1cc(-c2csc(-c3cn(C)c4ncccc34)n2)c2cc(F)cnc21
inactive: [10] 94.4% | [2] 112% | [3] 99.1% | [4] 84.1% | [9] 22.2% | [5] 73.6% | [6] 91%

Cn1cc(-c2nc(-c3c[nH]c4ncccc34)cs2)c2cccnc21
inactive: [1] 63.1% | [2] 64.3% | [3] 68.2% | [4] 46.6% | [5] 69.6% | [6] 60.6%

Nc1nc(SCc2ccccc2Cl)c(-c2ccccc2)c(SCc2ccccc2Cl)n1
inactive: [1] 83.2% | [2] 107% | [3] 87.9% | [4] 85.6% | [9] 79.3% | [5] 79.3% | [6] 104% | [7] 95% | [8] 98.2%

Cc1ccc([N+](=O)[O-])cc1NC(=O)Nc1cccc(F)c1
inactive: [1] 42.2% | [2] 98.3% | [3] 99.4% | [4] 47.2% | [9] 31.4% | [5] 57.9% | [6] 71.6% | [7] 138% | [8] 84.6%

COc1cc(/C=C/C(=O)Nc2ccc3c(c2)/C(=C\c2cccn2C)C(=O)N3)cc(OC)c1OC
active: [9] 5.66%
inactive: [1] 57% | [2] 61.2% | [3] 45.5% | [4] 55.4% | [5] 37.5% | [6] 54.8% | [7] 53.7% | [8] 63%

C[N+]1(CCC[N+]2(C)C[C@@H]3[C@H](C2)[C@@H]2C=C[C@H]3C2)CCOCC1 (stereo partly drawn)
inactive: [1] 105% | [2] 106% | [3] 94.3% | [4] 116% | [9] 106% | [5] 111% | [6] 109% | [7] 104% | [8] 140%

C=C(C[C@](O)(C(=O)/C=C/c1ccc(Cl)cc1)C(=O)OC)c1ccccc1
inactive: [1] 64.4% | [2] 90.3% | [3] 54% | [4] 88.6% | [9] 66% | [5] 74.4% | [6] 84% | [7] 60.4% | [8] 97.4%

COC(=O)CCC1=C(C)/C(=C/c2[nH]c(-c3ccc[nH]3)cc2OC)N=C1C
active: [1] 8.11% | [3] 3.57% | [4] 6.04% | [9] -66.9%
inactive: [5] 13% | [6] 13.1% | [7] 12.1% | [8] 14.2%

CCN1CCN(c2cc(-c3cn[nH]c3-c3cc(C)cc(OC)c3)nc(-c3cccnc3)n2)CC1
inactive: [1] 93.9% | [2] 67.5% | [3] 101% | [4] 88.9% | [9] 75.6% | [5] 82.3% | [6] 58.1% | [7] 51.3% | [8] 75%

CCCCCCCCCCSc1ncnc2nc[nH]c12
inactive: [1] 36.8% | [2] 88.5% | [3] 86.3% | [4] 65.8% | [9] 57.1% | [5] 58.5% | [6] 71.3% | [7] 113% | [8] 75%

C[C@@H]1CC[C@H]2[C@@H](C)C(O)O[C@@H]3O[C@]4(C)CC[C@@H]1[C@]32OO4 (stereo partly drawn)
inactive: [1] 15.4% | [2] 68.9% | [3] 59.4% | [4] 30.6% | [5] 41.5% | [6] 46.1% | [8] 75.1%
active: [9] -8.88% | [7] 6.72%

NC(=O)c1ccccc1NC(=O)c1ccccc1Cl
inactive: [1] 104% | [2] 109% | [3] 112% | [4] 114% | [9] 96.5% | [5] 98.3% | [6] 102% | [7] 121% | [8] 113%

CC(c1ccccn1)C(C)(O)C(C)c1ccccn1 (stereo not drawn)
inactive: [1] 104% | [2] 118% | [3] 101% | [4] 113% | [9] 112% | [5] 106% | [6] 107% | [7] 108% | [8] 101%

CCC(O)C(C)(C)C (stereo not drawn)
inactive: [1] 102% | [2] 127% | [3] 115% | [4] 105% | [9] 106% | [5] 94.2% | [6] 111% | [7] 114% | [8] 108%

CO[C@H]1CC(O[C@@H]2/C(C)=C/C[C@@H]3C[C@@H](C[C@]4(CC[C@H](C)[C@@H](C5CCCCC5)O4)O3)OC(=O)[C@@H]3C=C(C)/C(=N/O)[C@H]4OC/C(=C\C=C\[C@@H]2C)[C@]43O)O[C@@H](C)C1O (stereo partly drawn)
active: [1] -76.2% | [2] -78% | [3] -88.8% | [4] -82.3% | [9] -73.4% | [5] -82.9% | [6] -91.1% | [7] -79.4% | [8] -96.1%

COc1ccc(-c2noc(N)c2-c2cc(OC)c3c(c2)OCO3)cc1
active: [9] -23.4%
inactive: [1] 28.1% | [2] 57.5% | [3] 34.6% | [4] 16% | [5] 29.2% | [6] 59.7% | [7] 12.4% | [8] 28.7%

O=C1/C(=N/O)CCc2ccccc21
inactive: [1] 98.1% | [2] 102% | [3] 91.5% | [4] 92.6% | [9] 94% | [5] 103% | [6] 111% | [7] 100% | [8] 100%

COc1ccc(/C=C2\COc3ccc(O)c(O)c3C2=O)cc1OC
active: [4] 1.26% | [9] -55.5% | [6] -17.8% | [8] 6.44%
inactive: [1] 41% | [2] 48.9% | [3] 11.6% | [5] 31.7% | [7] 55.6%

O=C(/C=C/c1cccnc1)NCCCCC1CCCN(C(=O)c2ccccc2)C1 (stereo not drawn)
active: [9] 1.41%
inactive: [1] 70.1% | [3] 85.1% | [4] 29% | [5] 49% | [6] 71.7% | [8] 33.4%

CCn1c2c(c3ccccc31)SC1c3cccn3CCN1C2=S (stereo not drawn)
inactive: [1] 93.7% | [2] 89.8% | [3] 103% | [4] 98.9% | [9] 82.1% | [5] 88.5% | [6] 102% | [7] 109% | [8] 102%

Source: PubChem BioAssay (NCI)
